The values below come from PubChem BioAssay AID493201 (National Center for Advancing Translational Sciences (NCATS), 2011).

Inconclusive results are not listed. Entries that show only a call come without a potency. The source made the active and inactive calls. Calls come from the whole dose curve; as a rule, active = well fitted activation curve with a large enough effect; inconclusive = small, poorly fitted or top-dose-only effect; inactive = no such curve, though single readings can be large or run the other way.
Potency is the fitted concentration of half-maximal effect.

This assay is described as follows: qHTS Assay for Identifying a Potential Treatment of Ataxia-Telangiectasia: Secondary assay (no NCS) hit validation.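 Note: phosphorylated KAP1 signal as a proxy for ATM-like kinase activity.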 To be noted: A-T patient fibroblasts, AlphaLISA, no DNA damage added, 90 min; series mostly up to 76.9 µM. The source says:
NIH Chemical Genomics Center [NCGC]
NIH Molecular Libraries Probe Centers Network [MLPCN]
Assay Submitter (PI): Wei Zheng and Yosef Shiloh
Ataxia-telangiectasia (A-T) is a devastating and progressive disease for which, there is no cure. Although A-T is a multisystem disease, it is stereotyped characterized by its neurological symptoms such as truncal ataxia, due to cerebellar cortical degeneration of the Purkinje and granule cells. Other symptoms of A-T are telangiectasias (dilated blood vessels), primary immunodeficiency, marked sensitivity to ionizing radiation (IR), chromosomal instability and predisposition to cancer.
The underlying genetic cause of A-T is null mutations in the ATM (A-T mutated) gene. ATM is a nuclear serine/threonine kinase that functions as a master regulator of the cellular responses to double strand breaks (DSBs) in the DNA. Upon activation by DSBs, ATM phosphorylates a plethora of downstream targets, including KAP-1 on […]. KAP-1 phosphorylation occurs shortly in response to DSBs and mediates global chromatin relaxation, which facilitates DSB repair. To screen for small molecules that will compensate for the loss of ATM in cells derived from A-T patients, we monitored KAP-1 phosphorylation as a readout for ATM-like activity using an AlphaLISA assay. This secondary assay omits NCS, which creates double-stranded DNA breaks.
Step,Parameter,Value,Description
1. Cell Plating, 3 ul, 500 cells/well in OPTI-MEM, 1% FBS, 1% Pen/Strep
3. Library compounds, 23 nl, 76.7 - 0.61uM dilution series final concentration
4. Incubation, 60 min, 37C, 5% CO2, 95% humidity
6. Incubation, 30 min, 37C, 5% CO2, 95% humidity
7. Reagent, 1 ul, Premixed detection reagents and lysis buffer
8. Reagent, 1 ul, 0.6% Antifoam A
9. Incubation, 6 hr, 25C, 95% humidity
10. Readout, EnVision, EnVision plate reader. AlphaScreen 1536-well protocol
Cells were plated using medium-binding white solid-bottom tissue culture treated Kalypsys plates. Multidrop dispense of 3 uL of F2112 (hTERT immortalized A-T patient fibroblast cells). Detection reagent and lysis buffer was 3.75nM Rab-a-pKAP1 antibody bound to 75 ng/ul AlphaScreen SA donor bead, 3.75 nM Biot-M-a-KAP1 antibody bound to AlphaLISA protein A acceptor bead, 0.5x protease inhibitor cocktail and 0.25x PerkinElmer lysis buffer. EnVision protocol for 1536-well AlphaScreen read (30ms excitation, 100ms read), about 10 min/plate.
Background: qHTS replaces the single test concentration by a dilution series.
For the compound `COc1ccc(C(CNC(=O)C(Cc2ccccc2)NC(N)=O)N(C)C)cc1` (stereo not given), the Potency result is “inactive”.
As to `CNC(=O)/C=C/c1cc(C(=O)c2ccc(Cl)cc2Cl)cn1C`, the Potency result was “inactive”.
Under `COc1cccc(OC)c1C(=O)NC(=O)Nc1c(C)cccc1C` stands “inactive”; under `CN(C)c1cc(Nc2ccc(O)cc2)c([N+](=O)[O-])c2nonc12`, “inactive”; under `COC(=O)CCc1c(C)c(C(=O)c2cc(OC)c(OC)c(OC)c2)c2ccccn12`, “inactive”.
With `CCn1c(SCc2cccc(F)c2)nnc1-c1ccncc1` the entry was “inactive”; with `Cc1cc(C)c2c(Cn3ccnc3)cc(=O)oc2c1`, “inactive”; with `CC(C)CC(=O)Nc1c2c(nn1-c1cccc(Cl)c1)CS(=O)C2` (stereo not given), 58.2 µM (active).
With `CCNC(=S)N(CCc1c(C)[nH]c2ccccc12)Cc1cccnc1` the entry was “inactive”; with `CCCc1ccc(S(=O)(=O)Nc2ccc(C)c(NS(C)(=O)=O)c2)cc1`, “inactive”; with `O=C(C(c1ccccc1)c1ccccc1)N1CC[C@@]2(O)CCCC[C@H]2C1`, “inactive”.
Regarding `CN1C[C@@H]2C(c3ccccc3)C3(c4ccccc4)CC2(C3)[C@H]1c1ccccc1` (stereo not given in full), the Potency is 20.7 µM (active).
With `NC(=O)C1CCN(Cc2nc3cc(C(F)(F)F)ccc3c(=O)[nH]2)CC1` the entry was “inactive”; with `COc1ccc(C2/C=C\CN(S(=O)(=O)c3ccc4ccccc4c3)CC(=O)N2Cc2ccc(F)cc2)cc1` (stereo not given), 41.2 µM (active).
Under `COc1cccc(C2C(C(N)=O)=C(C)Nc3nc(CCCO)nn32)c1` (stereo not given) stands “inactive”.
`COc1ccccc1[C@H]1C(c2cccc(Cl)c2)=NN(c2ccccc2)[C@@H]1CO`: the Potency result was “inactive”.
Under `O=C(O)CCCN1C(=O)/C(=C/C=C/c2ccco2)SC1=S` stands “inactive”; under `COc1ccccc1S(=O)(=O)Nc1ccc(-c2nnc3n2CCCCC3)cc1`, “inactive”; under `CCC12CN(C(=O)c3ccc([N+](=O)[O-])cc3)CC(CC)(CN(C(=O)c3ccc([N+](=O)[O-])cc3)C1)C2=O`, 0.207 µM (active).
With `CCN(CC)CCNC(=O)CCc1c(C)nc2c(c(C)nn2-c2ccc(C)cc2)c1C` the entry was “inactive”.
Regarding `Oc1ccc(-c2nccc(-c3ccc(F)cc3)n2)cc1`, the Potency is 5.82 µM (active).
With `CCOC(=O)c1c(CSc2ccsc2)n(C)c2cc(Br)c(O)c(CN(C)C)c12` the figure was 26 µM (active).
With `CCC(=O)Nc1ccc(S(=O)(=O)c2ccc(NC(=O)CC)cc2)cc1` the entry was “inactive”.
Under `COc1ccc2nc(C)cc(Nc3ccc(C(=O)O)cc3)c2c1` stands “inactive”.
For `CNC(=O)Cc1csc2ccc(C)cc12`, the Potency result was “inactive”.
Consider `CCC[C@H]1CCCC/C=C\CCCC(=O)OCCN1C(=O)OC(C)(C)C`, for which the Potency entry is “inactive”.
As for `O=C(OCCc1cc2ccccc2c(=O)o1)c1cccc(Br)c1`, the Potency result was “inactive”.
`CCOC(=O)C1CCN(C(=O)c2cc3cc(Cl)ccc3[nH]2)CC1`: the Potency entry was “inactive”.
Take `CC(=O)Nc1ccc(NC2=CC(=O)c3ccccc3C2=O)cc1`: the Potency entry is “inactive”.
Regarding `Cc1ccc(NC(=O)NC(=O)N(C(C)C)S(C)(=O)=O)nc1`, the Potency entry is “inactive”.
For the compound `CC1CC(C)CN(S(=O)(=O)c2ccc(C(=O)NCCCn3ccnc3)cc2)C1` (stereo not given), the Potency result was “inactive”.
Consider `Cc1ccc(C2(C)NC(=O)N(CC(=O)Nc3ccccc3N3CCCC3)C2=O)cc1` (stereo not given), for which the Potency result is “inactive”.
For the compound `COc1ccccc1OC(=O)Nc1ccc(Cl)cc1`, the Potency is 3.28 µM (active).
Under `CCC(=O)c1ccc2c(c1)OCCO2` stands “inactive”; under `CCN(CC)c1ccc2cc(-c3nc4ccccc4[nH]3)c(=O)oc2c1`, “inactive”.
Under `CC1C(c2ccccc2)N(C)C(c2ccccc2)CC1(O)c1ccccc1` (stereo not given) stands 13 µM (active); under `CCOC(=O)N1CCN(c2nc(N(c3ccccc3)c3ccccc3)nc(-n3ccnc3)n2)CC1`, “inactive”; under `O=C(CCC(=O)c1ccc(F)cc1)Nc1cccc(Br)c1`, “inactive”.
Under `CN(C)C(=O)CN(C)S(=O)(=O)c1ccc(Cl)cc1` stands “inactive”; under `CCN1CCN(CC(=O)Nc2ccc(C(C)=O)cc2)CC1`, 26 µM (active).
